Assay outcomes: PubChem BioAssay, National Center for Advancing Translational Sciences (NCATS)
Shown are actives, neighbours in structure and some others; about 1.3% of the full set was active somewhere.
TrxR1 inh = rat TrxR1 inhibition | 1% of 390,000 active | O89049 | Potency, µM (titrated, usually from 114 µM), for inactives: top-dose activity change, negative = inhibition, usual class: inhibitors | recombinant rTrxR1, NADPH fluorescence consumption, selenite substrate | AID 588453; note: potency is the fitted concentration of half-maximal effect; % is set by controls: 0 for no effect and ±100 for the full control effect; nearly all actives have a fitted effect of over 65% in size
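Rat TrxR1 (90 nM in the dispensed reagent) was pre-reduced with 400 uM NADPH for 5 min at room temperature, then incubated with compound for 15 min. After 400 uM selenite was added, NADPH fluorescence (Ex 340/Em 450 nm) was followed for 8 min.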
TrxR1 substrate = rat thioredoxin reductase 1 substrate activity. purified TrxR1 substrate turnover, NADPH consumption readout. AID 588456. 0.01% of 390,000 active. O89049. Potency, µM (highest dose often 114 µM), inactives show top-dose activity change, negative = substrate turnover; note: potency is the fitted concentration of half-maximal effect; % is set by controls: 0 for no effect and ±100 for the full control effect; nearly all actives have a fitted effect of over 50% in size
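Rat TrxR1, dispensed at 90 nM, was prereduced with 400 uM NADPH (final) for 5 min at ~22 deg C, then incubated with compound 15 min before 400 uM selenite. A first-read NADPH fluorescence drop versus no-compound background flagged substrates.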
Anesthetic bind = candidate novel general anesthetic via apoferritin binding; P02791; apoferritin/1-aminoanthracene competitive binding, fluorescence; Potency, µM (doses to about 77.5 µM), without a hit: at the top dose activity change, negative = displacement, hits mostly inhibitors; 0.074% of 350,000 active; AID 485281; note: potency is the fitted concentration of half-maximal effect; % is set by controls: 0 for no effect and ±100 for the full control effect; nearly all actives have a fitted effect of over 20% in size
Target sequence (P02791 2-175 limits assumed): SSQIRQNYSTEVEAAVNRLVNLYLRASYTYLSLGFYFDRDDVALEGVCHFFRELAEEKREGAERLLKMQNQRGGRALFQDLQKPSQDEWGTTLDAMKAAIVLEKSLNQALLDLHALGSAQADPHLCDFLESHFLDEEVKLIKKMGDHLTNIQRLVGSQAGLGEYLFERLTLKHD
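Probe: 1-aminoanthracene (50% saturated, PBS). Protein: horse-spleen apoferritin, 10 uM. Incubation: 10 min, room temperature. Detection: 380 nm excitation, 535 nm emission. Analysis: normalized response, four-parameter Hill.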
IDH1 R132H inh = human IDH1 R132H inhibition | O75874 | IDH1-R132H enzyme, NADPH consumption, diaphorase/resazurin fluorescence | Potency, µM (doses to about 76.6 µM), without a hit: top-dose activity change, negative = inhibition, actives largely listed as inhibitors | 0.093% of 390,000 active | AID 602179; note: potency is the fitted concentration of half-maximal effect; % is set by controls: 0 for no effect and ±100 for the full control effect; nearly all actives have a fitted effect of over 65% in size
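IDH1-R132H (0.5 ug/mL) preincubated 30 min with compound, then NADPH (0.016 mM) and alpha-KG (2 mM) added; 80 min at RT, pH 7.5. Remaining NADPH coupled via diaphorase/resazurin to fluorescence (540/590 nm); concentration-response curves normalized to no-enzyme control.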
GALK inhibitor = blocks human galactokinase activity. P51570. Purified GALK, Kinase-Glo residual ATP luminescence. Potency, µM (doses to about 57.5 µM), for the others: at the highest dose activity change, negative = inhibition, hits mostly inhibitors. 0.007% of 270,000 active. AID 1868; note: potency is the fitted concentration of half-maximal effect; % is set by controls: 0 for no effect and ±100 for the full control effect
Target sequence (P51570 whole entry, looked up): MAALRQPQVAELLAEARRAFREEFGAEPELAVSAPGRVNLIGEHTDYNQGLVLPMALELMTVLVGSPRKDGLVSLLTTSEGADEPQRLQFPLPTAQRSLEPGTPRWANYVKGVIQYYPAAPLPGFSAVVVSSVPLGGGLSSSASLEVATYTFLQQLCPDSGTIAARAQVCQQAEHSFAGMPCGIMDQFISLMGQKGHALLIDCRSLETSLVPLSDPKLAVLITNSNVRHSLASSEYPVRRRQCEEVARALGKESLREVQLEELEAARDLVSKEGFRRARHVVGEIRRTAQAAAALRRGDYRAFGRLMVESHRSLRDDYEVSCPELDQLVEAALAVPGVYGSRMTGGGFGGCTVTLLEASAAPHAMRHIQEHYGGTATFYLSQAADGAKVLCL
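ATP-depletion format; final 35 uM ATP, 100 uM D-galactose, 5 nM enzyme; pH 8.0 HEPES/Mg2+ buffer; 60 min RT; luminescence read 10 min after detection reagent.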
PKM2 activator = increases activity of human pyruvate kinase M2. P14618. purified PKM2, Kinase-Glo ATP luminescence, activation; response scale: 0% is enzyme alone, no compound. Potency, µM (series often up to 57.5 µM), for the others: at the highest dose activation, hits mostly activators. 0.34% of 260,000 active; note: potency is the fitted concentration of half-maximal effect; % is set by controls: 0 for no effect and ±100 for the full control effect; nearly all actives have a fitted effect of over 55% in size
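ATP formation by purified human PK-M2, quantified via coupled luciferase luminescence after 1 h at room temperature with 0.1 mM ADP and 0.5 mM PEP final.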
HeLa viability = counter-screen for pyruvate kinase M2 activators: HeLa cytotoxicity. shares compounds with PKM2 activator. HeLa viability, CellTiter-Glo ATP luminescence, 24 h. activity change, negative = cytotoxicity, % at 57.5 µM. 230 tested, under 10 active. AID 1898; note: % of control where 0% means no effect
Active calls of the source: *; ? = inconclusive; . = no result given; [ ] = another dose, or the depositor's remark. Calls come from the whole dose curve; as a rule, active = well fitted curve in the direction sought with a large enough effect; inconclusive = small, poorly fitted or top-dose-only effect, or another doubt; inactive = no such curve, though single readings can be large; an effect the other way counts as inactive or inconclusive.

SMILES | TrxR1 inh | TrxR1 substrate | Anesthetic bind | IDH1 R132H inh | GALK inhibitor | PKM2 activator | HeLa viability
O=S(=O)(NCCCNS(=O)(=O)c1c(F)cccc1F)c1ccc2c(c1)OCCO2 | 12% | 6% | . | . | . | . | -2
O=c1[nH]c(CN2CCN(c3ccc(O)cc3)CC2)nc2scc(-c3ccc(Cl)cc3)c12 | 14% | 0% | -17% | -8% | -3% | 2.8µM* | -7
COc1ccc2[nH]c(=O)c(-c3noc(-c4ccccc4)n3)cc2c1 | 0% | 10% | 5% | 7% | 4% | 11µM* | -27
Cc1cc2c(s1)c1cnn(Cc3cccc(Cl)c3)c(=O)c1n2C | . | . | . | . | . | . | -1
c1ccc2[nH]c(CSc3nnc(-c4ccncc4)o3)nc2c1 | -15% | -8% | 1% | 12% | 3% | 1.8µM* | -1
c1ccc2c(SCc3cn4ccccc4n3)nncc2c1 | 11% | 0% | -4% | 4% | 2% | 4.5µM* | -13
CC(=O)c1cc2c(s1)c1cnn(Cc3ccccc3F)c(=O)c1n2C | . | . | . | . | . | . | -1
COc1ccc(CNC(=O)c2cc3cccc4c3n2CC(C)S4)cc1 (configuration not stated) | 24% | 24% | 56% | 11% | . | . | .
O=S(=O)(NC1CCN(S(=O)(=O)c2c(F)cccc2F)C1)c1ccc2c(c1)OCCO2 (configuration not stated) | 16% | 0% | . | . | . | . | ?
Cc1cc(=O)oc2cc(OC(=O)c3ccco3)ccc12 | 71µM* | 54% | -4% | -1% | -1% | -4% | .
Cc1cc2c(s1)c1cnn(Cc3ccc(C(C)C)cc3)c(=O)c1n2C | . | . | . | . | . | . | -7
O=[N+]([O-])c1ccc(NCCCNS(=O)(=O)c2ccccc2)c(Cl)c1 | 5%[57.1 µM] | -11% | ? | 1% | 1% | 7.9µM* | -28
O=C(O)c1cc(-c2ccco2)nn1-c1cccc(Cl)c1 | ? | 15% | -10% | 6% | 11% | 25µM* | -1
COc1ccc(C(=O)N/N=C/c2ccc(N3CCOCC3)o2)cc1OC | 28µM* | -10% | -1% | -3% | -1% | 2.5µM* | 1
O=S(=O)(c1cccc(C(F)(F)F)c1)N1CCN(S(=O)(=O)c2ccc3c(c2)OCCO3)CC1 | 2% | 0% | . | . | . | . | 2
Cc1cc(=O)oc2c3c(ccc12)OCN(Cc1ccc(Cl)cc1)C3 | 20µM* | 916% | 545% | -13% | . | . | .
Cc1cc2c(s1)c1cnn(Cc3cccc(F)c3)c(=O)c1n2C | . | . | . | . | . | . | -3
O=C(COC(=O)c1ccccc1SCC(=O)NC1CCS(=O)(=O)C1)NC1CCS(=O)(=O)C1 (configuration not stated) | 18%[57.1 µM] | 11%[57.1 µM] | 1% | 11% | 2% | -30% | .
Cc1ccc(NC(CC(=O)c2ccccc2)c2ccc(F)cc2)cc1 (configuration not stated) | -10% | -12% | -24% | 10% | 0% | 1% | .
COc1cc(C2C(C#N)=C(N)N(c3cccnc3)C3=C2C(=O)CCC3)ccc1O (configuration not stated) | -23% | -7% | -18% | 2% | 1% | 2% | .
N#Cc1ccc(NC(=O)COCc2cc(-c3ccco3)on2)cc1 | -8% | -3% | 4% | 1% | . | . | .
CCCCCn1ncc2c3sc(C)cc3n(C)c2c1=O | . | . | . | . | . | . | -14
O=C(CCCCCn1c(=O)c2sccc2n(CC(=O)Nc2cccc(Cl)c2)c1=O)NCc1ccc2c(c1)OCO2 | ? | 1% | 58% | 4% | . | . | .
Cc1cc2c(s1)c1cnn(Cc3cc(C(F)(F)F)cc(Cl)c3F)c(=O)c1n2C | . | . | . | . | . | . | 14
CCOC(=O)c1noc2nc(C)n(CC(=O)NC(C)CC)c(=O)c12 (configuration not stated) | 5%[57.1 µM] | 2%[57.1 µM] | -4% | 3% | . | . | .
SMILES | TrxR1 inh | TrxR1 substrate | Anesthetic bind | IDH1 R132H inh | GALK inhibitor | PKM2 activator | HeLa viability
Cn1c2cc(S(C)=O)sc2c2cnn(Cc3ccccc3F)c(=O)c21 (configuration not stated) | . | . | . | . | . | . | 10
O=C(c1ccccc1)C(c1ccccc1)[n+]1csc2ccccc21 (configuration not stated) | 1% | 7% | . | . | . | . | .
O=C(c1cccc([N+](=O)[O-])c1)N1c2nc(-c3ccco3)nn2C2(CCCCC2)[C@@H]2CCCC[C@@H]21 | -13% | 7% | -13% | -5% | . | . | .
Cc1cc(C)n2nc(SCc3cc(=O)oc4ccc5ccccc5c34)nc2n1 | 1%[57.1 µM] | 9% | -11% | 5% | -2% | 2.8µM* | 0
S=C(NCC1CCCO1)N1CCN(c2ccccc2)CC1 (configuration not stated) | 25%[57.1 µM] | 9% | -5% | 0% | 0% | 1% | .
O=c1[nH]cnc2n[nH]nc12 | 11% | 0% | . | . | . | . | .
CCCn1c(N)c(C(=S)NC(=O)C2CC2)c(=O)n(C)c1=O | ? | -14% | -12% | -7% | 1% | 5% | .
CCCSc1cc(NCCOC(C)=O)c([N+](=O)[O-])c2nonc12 | -6% | -10% | -3% | 0% | 0% | 9% | .
Cc1nc(N2CCCC2)ncc1C(=O)Nc1ccccc1 | 17%[57.1 µM] | 7%[57.1 µM] | -7% | . | . | . | .
Cn1c(=O)[nH]c(=O)c2c1nc(SCC(=O)Nc1ccccc1)n2Cc1ccccc1 | 22% | -1% | -23% | -7% | 0% | 1.6µM* | ?
COc1ccc(S(=O)(=O)N2CCN(S(=O)(=O)c3c(F)cccc3F)CC2)cc1 | . | . | . | . | . | . | 4
CNC(=O)NC(=O)CSc1ncc(C(F)(F)F)cc1Cl | 7% | 1% | -5% | 1% | 0% | 0.4µM* | 0
CNc1ccc(/C=C/c2ccccc2)cc1 | -9% | 9% | . | . | . | . | .
CC(C)OC(=O)c1ccc(NCc2cc(O)ccc2O)cc1 | -4%[11.4 µM] | -3%[11.4 µM] | . | 3% | . | . | .
Cc1ccc(OCC(=O)Nc2ccc3nc(SCCOc4ccccc4)sc3c2)cc1 | 15% | -6% | 7% | 4% | . | . | .
COc1ccc(NC(=O)CSc2nc3c(cc2C#N)CN(C)CC3)cc1 | ? | -10% | -24% | 1% | -1% | -7% | .
